One assay deals with Tov-21-G. The assay is described as follows: Primary qHTS to identify gynecologic anti-cancer compounds using libraries of approved drugs and bioactive compounds (AID 1345084). Further: nearly all actives have a fitted effect of over 55% in size. Further: potency means the concentration at half of the fitted maximal effect. Particulars: Gynecologic cancer cell panel viability, ATPlite luminescence, 48 h; series mostly up to 57.5 µM. Summed up: (§1)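 Cell viability after 48 h drug treatment, ATPlite luminescence readout; five doses.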
On the technique in general: qHTS replaces the single test concentration by a dilution series.

A further assay concerns Tov112D. Described as above. The settings on record: Gynecologic cancer cell panel viability, ATPlite luminescence, 48 h; series mostly up to 57.5 µM. Summed up:
as §1
(In ATP-based viability assays light output follows the ATP content of the culture.)

A further assay concerns astro. The assay is described as follows: Drug repurposing screens with cells derived from glioblastoma tumor samples (AID 1345199). Further: nearly all actives have a fitted effect of over 40% in size. Further: potency means the concentration at half of the fitted maximal effect. On activity, negative = cell killing: on the % scale 0 is the no-effect control and ±100 the full control effect. The settings on record: viability, ATP luminescence, 48 h; series mostly up to 45.9 µM. In outline:
(§2)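 Primary testing used CD133+ neurospheres from four GBM patients, seven concentrations, 48 h exposure and ATP-based viability; confirmation added three slower-growing patient lines.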

Assay [1] in a line: qHTS assay to identify inhibitors of the type 1 interferon - major histocompatibility complex class I in skeletal muscle: Counter screen cell viability and HiBit confirmation (AID 1347412). Further: nearly all actives have a fitted effect of over 60% in size. Further: potency means the concentration at half of the fitted maximal effect. The settings on record: iHSKM muscle cells + IFN-b, HiBiT or CellTiter-Glo, 24 h; Potency: HiBiT; Viability, at 45.9 µM (top of the series). Summed up:
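HLA-B*08:01–HiBiT knock-in immortalized human myoblasts (C25cl48) stimulated with 4.0 ng/ml human IFN-beta and dosed with compound in a 12-point 1:3 titration (top final 46 uM). After 24 hrs at 37 C, HiBiT lytic luminescence or CellTiter Glo ATP read out.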

Assay [2] has as its target Nuclear receptor subfamily 1 group I member 2 (Rattus norvegicus) (UniProt Q9R1A7). The assay is described as follows: qHTS assay for small molecule activators of the rat pregnane X receptor (rPXR) signaling pathway (AID 651751; call rule not given here; further: 0% is about no effect). The settings on record: rPXR reporter cells, luciferase (One-Glo), 24 h.
Assay [3] in a line: qHTS assay for small molecule activators of the human pregnane X receptor (PXR) signaling pathway (AID 720659; call rule not given here; further: 0% is about no effect).
A short description of assay [4]: Drug repurposing screens with cells derived from glioblastoma tumor samples (AID 1345199). Further: potency means the concentration at half of the fitted maximal effect. On activity, negative = cell killing: on the % scale 0 is the no-effect control and ±100 the full control effect. On all read-outs here: nearly all actives have a fitted effect of over 40% in size. The settings on record: GBM patient neurospheres viability, ATP luminescence, 48 h; for Potency: tumour line A. Summed up:
as §2

The mark [5] stands for this setting: at 45.9 µM (top of the series), tumour line B.
Setting [6] is: at 46.1 µM (top of the series), tumour line C.

The structures appear in SMILES notation. Several values for one entry are separate records, joined by “and”; a condition that tells them apart may be missing. Equal entries are not always repeated. A number with no mark means an inactive call. Results filed as inconclusive are left out. Activity calls are given as the source filed them. Unless noted, the call rests on the fitted dose curve; in most records, active means well fitted curve in the direction sought with a large enough effect; inconclusive means small, poorly fitted or top-dose-only effect, or another doubt; inactive means no such curve, though single readings can be large; an effect the other way counts as inactive or inconclusive.

Chain of Nuclear receptor subfamily 1 group I member 2 (Rattus norvegicus) (Q9R1A7 whole entry, looked up): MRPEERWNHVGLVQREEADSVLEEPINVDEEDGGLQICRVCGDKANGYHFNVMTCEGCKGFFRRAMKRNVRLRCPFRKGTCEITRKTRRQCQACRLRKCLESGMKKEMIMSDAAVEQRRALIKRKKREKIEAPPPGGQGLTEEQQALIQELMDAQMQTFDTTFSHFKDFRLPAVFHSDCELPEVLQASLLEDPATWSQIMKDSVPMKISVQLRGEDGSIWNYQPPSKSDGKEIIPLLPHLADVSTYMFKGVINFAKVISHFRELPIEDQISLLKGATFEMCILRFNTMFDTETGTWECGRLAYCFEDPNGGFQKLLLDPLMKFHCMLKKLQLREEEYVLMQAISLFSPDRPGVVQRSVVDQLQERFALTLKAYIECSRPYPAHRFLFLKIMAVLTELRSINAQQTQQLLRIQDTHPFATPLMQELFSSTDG

On to `O=C(O)COCCN1CCN(C(c2ccccc2)c2ccc(Cl)cc2)CC1` (centres undefined), for which the Potency result in the assay with Tov-21-G, in the assay with Tov112D and in the assay with astro was “inactive” each time.

As to `C#Cc1cccc(Nc2ncnc3cc(OCCOC)c(OCCOC)cc23)c1`, the Potency result in the assay on Tov112D was “inactive”.

As to `CS(=O)(=O)c1cccc(CNc2nc(Nc3ccc4c(c3)CCC(=O)N4)ncc2C(F)(F)F)c1`, the Potency result in the assay with Tov112D is “inactive”. Further, the Potency in assay [1] is 11.1 µM (active).

For the compound `CC1(C)Cc2c(-c3ccccc3)c(-c3ccc(Cl)cc3)c(CC(=O)O)n2C1`, the Potency entry with Tov112D is “inactive”.

As to `COc1ccc(CCN2CCN(CCCc3ccccc3)CC2)cc1OC`, the Potency result in the assay with Tov112D was “inactive”.

Regarding `O=C1CCc2cc(OCCCCc3nnnn3C3CCCCC3)ccc2N1`, the Potency entry in the assay on Tov-21-G, in the assay with Tov112D and in the assay on astro was “inactive” throughout.

On to `CC(C)(Sc1ccc(CCN(CCCCC2CCCCC2)C(=O)NC2CCCCC2)cc1)C(=O)O`, for which the Potency entry in the assay on Tov-21-G and in the assay with Tov112D was “inactive” throughout. Besides, the max response in assay [2] was -3.94%. For the same compound, the outcome in assay [3] was inactive.

On to `N#CC[C@H](C1CCCC1)n1cc(-c2ncnc3[nH]ccc23)cn1`, for which, in the assay on Tov112D, the Potency result is “inactive”.

In the case of `COc1c(Cl)cc2c([nH]c3cnccc32)c1NC(=O)c1cccnc1C`, the Potency entry (with Tov-21-G; in the assay with Tov112D; in assay [1]) was “inactive” in each case.

Take `Nc1nc2[nH]cc(CCc3ccc(C(=O)N[C@@H](CCC(=O)O)C(=O)O)cc3)c2c(=O)[nH]1`: the activity, negative = cell killing in assay [4] (setting [5]) was -23.6%; in assay [4] (at 45.9 µM (top of the series), tumour line D), -14.3%. In addition, in assay [4], the Potency is 0.251 µM (active). Besides, the Potency result in the assay on astro was “inactive”.

Take `CC[C@@H](C)[C@H](NC(=O)[C@H](CC1CCCCC1)NC(=O)c1ccno1)C(=O)N1CCC2(CCc3ccccc32)CC1`: the Potency entry (in the assay with Tov-21-G; in the assay with Tov112D; in assay [1]) was “inactive” throughout.

Consider `Nc1nc2ccc(OC(F)(F)F)cc2s1`, for which the activity, negative = cell killing in assay [4] (setting [6]) is 16.9%. In the assay with astro, the Potency result is “inactive”.

Regarding `Cc1cc2c(C(C)C)c(O)c(O)c(C=O)c2c(O)c1-c1c(C)cc2c(C(C)C)c(O)c(O)c(C=O)c2c1O`, the Potency result (in the assay with Tov-21-G; with Tov112D; in assay [1]) was “inactive” throughout. In addition, the outcome in assay [3] was inactive.

`Cc1cc(Nc2nc(N[C@@H](C)c3ncc(F)cn3)ncc2Cl)n[nH]1`: the Potency is 14.1 µM (active) in the assay with Tov-21-G and 1.4 µM (active) in assay [1].

As for `N[C@@H]1CONC1=O`, the Potency entry in the assay on Tov-21-G, in the assay with Tov112D and in the assay on astro was “inactive” in each case.

As for `CCc1cc(Nc2nccc(-c3c(-c4ccc(OC)c(C(=O)Nc5c(F)cccc5F)c4)nc4ccccn34)n2)c(OC)cc1N1CCC(N2CCN(S(C)(=O)=O)CC2)CC1`, the Potency entry (in the assay with Tov-21-G; in the assay on Tov112D; in assay [1]) was “inactive” throughout.

Turning to `Cc1cnc(Nc2ccc(OCCN3CCCC3)cc2)nc1Nc1cccc(S(=O)(=O)NC(C)(C)C)c1`, the Potency in the assay with Tov-21-G was 7.94 µM (active); in the assay with Tov112D, 11.2 µM (active); in assay [1], 6.25 µM (active).

As for `O=C(NOC[C@H](O)CO)c1ccc(F)c(F)c1Nc1ccc(I)cc1F`, the Potency entry in the assay on Tov112D is “inactive”. Besides, the Potency in the assay with astro is 0.447 µM (active).

On to `COc1cc(Nc2ncc3c(n2)-c2ccc(Cl)cc2C(c2c(F)cccc2OC)=NC3)ccc1C(=O)O`, for which the Potency entry (in the assay on Tov-21-G; in the assay on Tov112D; in assay [1]) was “inactive” throughout.

For the compound `Cn1cnc([N+](=O)[O-])c1Sc1ncnc2nc[nH]c12`, the Potency was 1.12 µM (active) and 3.16 µM (active) in the assay on Tov-21-G; 5.62 µM (active) and 7.08 µM (active) in the assay on Tov112D. The max response in assay [2] was -0.454% and -2.45%. Besides, the call in assay [3] was inactive.

As to `CN(C)c1ccc(C2Nc3ccc4ccccc4c3C3=C2C(=O)CC(C)(C)C3)cc1Br` (centres undefined), the Potency entry in the assay on Tov112D was “inactive”.

Turning to `O=NN(CCCl)C(=O)NCCCl`, the Potency result in the assay with Tov-21-G, in the assay with Tov112D and in the assay with astro was “inactive” in each case. In addition, the max response in assay [2] was -1.45%.

`CCOC(=O)N1CCC(=C2c3ccc(Cl)cc3CCc3cccnc32)CC1`: the figures for the activity, negative = cell killing in assay [4] (setting [5]) and in assay [4] (setting [6]) were -28.2% and -20.3%, respectively. In addition, the Potency in assay [4] was 10 µM (active).

As for `CCCS(=O)(=O)Nc1ccc(F)c(C(=O)c2c[nH]c3ncc(-c4ccc(Cl)cc4)cc23)c1F`, in the assay with Tov112D, the Potency result was “inactive”.

Regarding `OC(CN1CCC(Cc2ccc(F)cc2)CC1)c1ccc(Cl)cc1` (centres undefined), the Potency entry in the assay on Tov-21-G, with Tov112D and in the assay with astro was “inactive” each time.

In the case of `NC[C@H](O)c1ccc(O)c(O)c1`, the Potency result in the assay with Tov-21-G, in the assay on Tov112D and with astro was “inactive” in each case. Also, the max response in assay [2] was 2.15%. Moreover, the outcome in assay [3] was inactive.

These data come from PubChem BioAssay (NCATS).
